Consider 29 compounds from PubChem BioAssay (NCATS).

Several values for one entry are separate records, joined by “and”; a condition that tells them apart may be missing. Identical values can stand only once. Results filed as inconclusive are left out. A number with no mark means an inactive call. Activity calls are given as the source filed them. Calls follow the shape of the dose curve; as a rule, active = well fitted activation curve with a large enough effect; inconclusive = small, poorly fitted or top-dose-only effect; inactive = no such curve, though single readings can be large or run the other way.
Potency is read from the fitted curve at half-maximal effect.

Cellular tumor antigen p53 (Homo sapiens), sequence (P04637 whole entry, looked up): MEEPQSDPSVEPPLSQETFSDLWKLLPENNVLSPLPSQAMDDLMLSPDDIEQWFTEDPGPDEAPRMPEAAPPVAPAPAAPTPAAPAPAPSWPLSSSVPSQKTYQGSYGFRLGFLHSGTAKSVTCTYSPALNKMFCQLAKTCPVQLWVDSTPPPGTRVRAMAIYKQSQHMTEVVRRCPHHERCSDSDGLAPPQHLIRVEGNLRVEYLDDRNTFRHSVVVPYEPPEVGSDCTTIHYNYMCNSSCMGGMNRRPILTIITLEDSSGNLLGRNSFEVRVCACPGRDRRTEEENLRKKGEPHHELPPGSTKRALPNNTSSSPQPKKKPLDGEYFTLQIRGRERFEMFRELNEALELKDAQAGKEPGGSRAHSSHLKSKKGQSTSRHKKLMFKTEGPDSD

The target of the test is Cellular tumor antigen p53 (Homo sapiens) (UniProt P04637). In words: Primary qHTS for small molecule compounds that upregulate eGFP-tagged delta133p53alpha (in N-terminal) cells. (AID 2060322). Also: nearly all actives have a fitted effect of over 75% in size.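 As to activation: series mostly up to about 56 µM; 0% = DMSO vehicle and 100% = reference activator.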 The conditions noted are these: NCI-H358 eGFP-delta133p53alpha fluorescence, 24 h; activation: hits give high values. A digest of the protocol:
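NCI-H358 cells pre-induced 24 h with 10 ng/ml doxycycline to express N-terminal eGFP-delta133p53alpha, then dosed 24 h at 37C without doxycycline; fixed, Hoechst-stained, GFP intensity by laser scanning cytometry, normalized to DMSO (0%) and 57.5 uM 5-azacytidine (100%).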
A general note: Quantitative high-throughput screening tests each substance at several concentrations.
As to `FC(F)(F)C(Cl)Br` (centres undefined), the activation is 8.37%. For the compound `CCC(=O)NC[C@H](Cc1ccc(OCCc2nc(-c3ccccc3)oc2C)cc1)NC(C)=CC(=O)c1ccc(C(F)(F)F)cc1`, the activation is 17.2%. On the same count and under the same terms, for `CCCCC(CC)CNC(=O)CC(C)OC(=O)CCC(=O)O` (centres undefined) the value was 11.7%; for `CON=C(C(=O)N[C@@H]1C(=O)N2C(C(=O)OCOC(=O)C(C)(C)C)=C(C=Cc3scnc3C)CS[C@H]12)c1csc(N)n1`, -6.48%. The same measure, in the same setting: for `CN(C)CCOc1ccc(-c2nc(-c3ccc4c(c3)CCC4=NO)c(-c3ccncc3)[nH]2)cc1` the value was -18.7%; for `OCCCc1ccccc1`, -6.21%. Regarding `CC(C)=CCC/C(C)=C/CC/C(C)=C/CCC(=O)OC/C=C(\C)CCC=C(C)C`, the activation is 0.565%.

As for `C[C@@]12C(=O)OC(=O)[C@@]1(C)C1CCC2O1`, the Potency is 9.68 µM (active). With `Cc1onc(-c2c(Cl)cccc2Cl)c1C(=O)Cl`, the activation was -15.3%. The same measure, in the same setting: for `CCOc1c(N2CCOCC2)cnn(C)c1=O` the value was -4.18%; for `CCOC(=O)C(=O)CCc1ccccc1`, 10%. Turning to `O=C(O)c1ccnc2cc(C(OCCCN3CCCCC3)c3ccccc3Cl)[nH]c12` (centres undefined), the activation was 1.12%. Same read-out and setting: for `COc1ccccc1N1CCN(CC(O)COc2cc(OC)c(OC)c(OC)c2)CC1` (centres undefined) the value was -6.21%; for `CC1(C)[C@@H]2CC[C@@]1(C)C(=O)C2`, -0.837%.

With `Cc1cc(C(C)(C)C)c(O)c(C(C)(C)C)c1`, the Potency is 21.9 µM (active). As for `COc1cc2c(cc1O)CCC1C2CC[C@@]2(C)C1CC[C@@H]2O` (some centres undefined), the activation was 27.6%. Still for that read-out and setting: for `CC[C@H](NC(=O)[C@H](C)NC)C(=O)N1C[C@@H](O)C[C@H]1Cc1c(-c2[nH]c3cc(F)ccc3c2C[C@H]2C[C@H](O)CN2C(=O)[C@H](CC)NC(=O)[C@H](C)NC)[nH]c2cc(F)ccc12` the value was 21.3%; for `CCCCCCCCCCCCCCNCCO`, -16.7%. On to `CC(=O)OC[C@H]1O[C@@](COC(C)=O)(O[C@H]2O[C@H](COC(C)=O)[C@@H](OC(C)=O)[C@H](OC(C)=O)[C@H]2OC(C)=O)[C@@H](OC(C)=O)[C@@H]1OC(C)=O`, for which the activation is 10.7%. Consider `CCCCC(CC)COC(=O)c1ccccc1C(=O)O` (centres undefined), for which the activation was -12.6%.

Take `COC(=O)C1=C(C)NC(C)=C(C(=O)OC)C1c1ccccc1[N+](=O)[O-]`: the activation was -16.4% and -36.9%.

As to `CCCOC(=O)c1ccccc1`, the activation is -2.82%.

As for `COC(=O)c1cc(Cl)ccc1NS(=O)(=O)C(F)(F)F`, the activation is 8.47%. The same measure, in the same setting: for `C[C@@H](CN(C)C)CN1c2ccccc2Sc2ccccc21` the value was -15.1%; for `O=C(/C=C/c1ccccc1)OC[C@H]1O[C@@H](OC(=O)c2cc(O)c(O)c(O)c2)[C@H](O)[C@@H](O)[C@@H]1O`, -19.1%. As to `Oc1c(Cl)cc(Cl)c(Cl)c1Cc1c(O)c(Cl)cc(Cl)c1Cl`, the activation is 19.8%. Still for that read-out and setting: for `CCC(=O)O[C@]1(C(=O)COC)[C@@H](C)C[C@H]2[C@@H]3CCC4=CC(=O)C=C[C@]4(C)C3(F)[C@@H](O)C[C@@]21C` (some centres undefined) the value was -4.18%; for `CC(C)(C)C1CCC(CC2=C(O)c3ccccc3C(=O)C2=O)CC1` (centres undefined), -11.9%; for `O=C(c1ccc(F)cc1)C1CCN(CCn2c(=S)[nH]c3ccccc3c2=O)CC1`, -8.47%.
